Laboratory results as given in PubChem BioAssay (NCATS).
Records with an inconclusive call do not appear. Active and inactive are the calls of the source. Calls follow the shape of the dose curve; as a rule, active = well fitted curve in the direction sought with a large enough effect; inconclusive = small, poorly fitted or top-dose-only effect, or another doubt; inactive = no such curve, though single readings can be large; an effect the other way counts as inactive or inconclusive.

Assays:
[1] = tested on: JEG-3; experiment: Primary qHTS to identify gynecologic anti-cancer compounds using libraries of approved drugs and bioactive compounds (AID 1345084); conditions: Gynecologic cancer cell panel viability, ATPlite luminescence, 48 h; series mostly up to 57.5 µM; also: nearly all actives have a fitted effect of over 55% in size
In short: (§1)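 ATP-based viability (ATPlite), 1,000 cells/well, 16 h pre-incubation, 48 h compound at 37 C, 5% CO2, 15 min RT before read.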

[2] = tested on: OV90; experiment: as above; conditions: Gynecologic cancer cell panel viability, ATPlite luminescence, 48 h; series mostly up to 57.5 µM
In short: as §1

[3] = tested on: SKOV3; experiment: as above; conditions: Gynecologic cancer cell panel viability, ATPlite luminescence, 48 h; series mostly up to 57.5 µM
In short: as §1

[4] = tested on: Tov-21-G; experiment: as above; conditions: Gynecologic cancer cell panel viability, ATPlite luminescence, 48 h; series mostly up to 57.5 µM
In short: as §1

[5] = tested on: Tov112D; experiment: as above; conditions: Gynecologic cancer cell panel viability, ATPlite luminescence, 48 h; series mostly up to 57.5 µM
In short: as §1

[6] = Drug repurposing screens with cells derived from glioblastoma tumor samples (AID 1345199); conditions: GBM patient neurospheres viability, ATP luminescence, 48 h; also: nearly all actives have a fitted effect of over 40% in size
In short: (§2)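 Four patient lines of CD133+ GBM neurospheres were screened at several concentrations; hits were retested in those lines plus three slower-growing GBM lines, using 48-hour treatment and ATP-based viability.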

[7] = tested on: astro; experiment: as above; conditions: viability, ATP luminescence, 48 h; series mostly up to 45.9 µM
In short: as §2

[8] = tested on: PA-1; experiment: Primary qHTS to identify gynecologic anti-cancer compounds using libraries of approved drugs and bioactive compounds (AID 1345084); conditions: Gynecologic cancer cell panel viability, ATPlite luminescence, 48 h; series mostly up to 57.5 µM; also: nearly all actives have a fitted effect of over 55% in size
In short: as §1

[9] = at 45.9 µM (top of the series), tumour line B
[10] = at 45.9 µM (top of the series), tumour line D
[11] = at 46 µM (top of the series), tumour line A
[12] = at 46.1 µM (top of the series), tumour line C
% is scaled to controls: 0 for no effect and ±100 for the full control effect; potency is read from the fitted curve at half-maximal effect.

C[C@]12CCC(=O)C=C1CC[C@@H]1[C@@H]2C(=O)C[C@@]2(C)[C@H]1CC[C@]2(O)C(=O)CO
inactive: Potency [1] | Potency [2] | Potency [3] | Potency [4] | Potency [5] | activity, negative = cell killing [6, 9] -3.67% | activity, negative = cell killing [6, 10] -5.79% | activity, negative = cell killing [6, 11] -18.4% | activity, negative = cell killing [6, 12] 4.73% | Potency [7]

C[C@H](CS)C(=O)N1CCC[C@H]1C(=O)O
inactive: Potency [1] | Potency [8] | Potency [4] | Potency [5] | activity, negative = cell killing [6, 9] 1.21% | activity, negative = cell killing [6, 10] -0.196% | activity, negative = cell killing [6, 11] -14.4% | activity, negative = cell killing [6, 12] -15.5%

CCNC(=O)N1CCN(CCCC(c2ccc(F)cc2)c2ccc(F)cc2)CC1
inactive: Potency [1] | Potency [8] | Potency [4] | Potency [5]

O=C(CCCN1CCC(O)(c2cccc(C(F)(F)F)c2)CC1)c1ccc(F)cc1
inactive: Potency [1] | Potency [8] | Potency [3] | Potency [4] | Potency [5]

OCCN1CCN(CC/C=C2/c3ccccc3Sc3ccc(C(F)(F)F)cc32)CC1
active: Potency [2] 10 µM | Potency ([6]; tumour line A) 2 µM | Potency [7] 31.6 µM
inactive: Potency [1] | Potency [4] | Potency [5] | activity, negative = cell killing [6, 12] -15%

O=C1NCN(c2ccccc2)C12CCN(CCCC(c1ccc(F)cc1)c1ccc(F)cc1)CC2
active: Potency [1] 31.6 µM | Potency [2] 20 µM | Potency [7] 12.6 µM
inactive: Potency [4]

CCc1cccc(N(C)C(N)=Nc2cccc3ccccc23)c1
inactive: Potency [1] | Potency [4]

CCC(=O)c1ccc2c(c1)N(CCCN(C)C)c1ccccc1S2
inactive: Potency [1] | Potency [8] | Potency [4] | Potency [5]

CNCCC(Oc1ccccc1OC)c1ccccc1 (stereo unspecified)
inactive: Potency [1] | Potency [8] | Potency [3] | Potency [4] | Potency [5] | activity, negative = cell killing [6, 9] -10.4% | activity, negative = cell killing [6, 10] -19.1% | activity, negative = cell killing [6, 12] -16.2% | Potency [7]
active: Potency ([6]; tumour line A) 12.6 µM

CN(C)CC[C@@H](c1ccc(Br)cc1)c1ccccn1
active: Potency ([6]; tumour line A) 11.2 µM
inactive: Potency [1] | Potency [8] | Potency [3] | Potency [4] | Potency [5] | activity, negative = cell killing [6, 9] -11% | activity, negative = cell killing [6, 12] 2.86%

COc1cc2c(cc1OC)-c1cc(=Nc3c(C)cc(C)cc3C)n(C)c(=O)n1CC2
active: Potency [7] 17.8 µM
inactive: Potency [2]

CNCCCN1c2ccccc2CCc2ccccc21
active: Potency ([6]; tumour line A) 8.91 µM
inactive: Potency [1] | Potency [8] | Potency [4] | activity, negative = cell killing ([6]; at 20 µM (top of the series), tumour line C) 14.5%

COc1cc(C(=O)OCCCN2CCCN(CCCOC(=O)c3cc(OC)c(OC)c(OC)c3)CC2)cc(OC)c1OC
active: Potency ([6]; tumour line A) 3.98 µM | Potency ([6]; tumour line D) 22.4 µM
inactive: Potency [1] | Potency [8] | Potency [3] | Potency [5] | activity, negative = cell killing [6, 12] -7.95%

CC(C)(C)NCC(O)c1cc(O)cc(O)c1 (stereo unspecified)
inactive: Potency [1] | Potency [8] | Potency [3] | Potency [4] | Potency [5] | activity, negative = cell killing [6, 9] 0.586% | activity, negative = cell killing [6, 10] -16.8% | activity, negative = cell killing [6, 11] -15.6% | activity, negative = cell killing [6, 12] -15.7% | Potency [7]
